Screens deposited in PubChem by several laboratories.
ALR H2O2 inh: blocks human ALR sulfhydryl oxidase activity | purified ALR, DTT oxidation, H2O2 HRP-luminol luminescence | inhibition, % (no concentration beside the values) | 290,000 tested, 3.8% active | AID 485317;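 active means mean replicate inhibition above about 79%, with every replicate also reaching it, limit read from the data; inconclusive means only one of the two criteria met; inactive means mean below limit and not every replicate reaching it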
AI-2 QS modul: modulators of Vibrio harveyi AI-2 quorum sensing system; Vibrio harveyi JMH597 AI-2 luminescence/OD600 ratio, 9 h; active compounds read low; strain lacks LuxN and CqsS sensors; 0 = neutral-control median; 300,000 tested, 0.4% active; AID 2094; activity change, % at 7.5 µM; in the data active means activity change below about -75%, passing the limit was not always enough; inconclusive means no clear call, values can overlap the other calls;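 further: luminescence divided by OD600 gain over 9 h not by final OD600 alone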
CHT PAM: allosterically activates the human high affinity choline transporter | CHT-expressing cells, membrane potential dye, choline EC20; active compounds read high; LV-AA mutant CHT in HEK293 cells | B-score at 10 µM | 310,000 tested, 0.49% active;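 active means initial fluorescence not abnormally high and integrated response B-score, plate-corrected, over 3 SD above library mean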
Target sequence (Q9GZV3 whole entry, looked up): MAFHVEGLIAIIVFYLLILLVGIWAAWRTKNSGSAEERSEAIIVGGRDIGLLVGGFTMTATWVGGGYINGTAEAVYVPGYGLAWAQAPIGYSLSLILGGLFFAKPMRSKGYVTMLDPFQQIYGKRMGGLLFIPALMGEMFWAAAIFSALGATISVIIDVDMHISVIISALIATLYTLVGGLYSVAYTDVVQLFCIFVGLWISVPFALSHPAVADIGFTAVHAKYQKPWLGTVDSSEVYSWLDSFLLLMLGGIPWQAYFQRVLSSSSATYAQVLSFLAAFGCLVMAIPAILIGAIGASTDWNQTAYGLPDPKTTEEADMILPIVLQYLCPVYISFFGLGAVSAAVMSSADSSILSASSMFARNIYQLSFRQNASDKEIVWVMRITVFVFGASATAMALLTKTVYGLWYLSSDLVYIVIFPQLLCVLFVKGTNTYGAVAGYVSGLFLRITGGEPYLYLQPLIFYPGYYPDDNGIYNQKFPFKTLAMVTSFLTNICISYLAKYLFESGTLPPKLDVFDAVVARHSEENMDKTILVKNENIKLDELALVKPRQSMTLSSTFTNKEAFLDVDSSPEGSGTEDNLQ
CHT inh: inhibits the human high affinity choline transporter; Q9GZV3; CHT-expressing cells, membrane potential dye, choline response; active compounds read low; B-score at 10 µM; 310,000 tested, 0.86% active;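 active means B-score over 3 SD under the library average, and starting fluorescence ratio not unusually high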;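 further: choline stimulus applied at its EC90 after an EC20 pre-addition; B-score computed on integrated fluorescence ratio after choline addition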
PREPL inh: inhibitors of human prolyl oligopeptidase-like enzyme PREPL. Q4J6C6. recombinant PREPL, fluorescence polarization activity-based probe. inhibition, % at 5.96 µM. 320,000 tested, 0.68% active; in the data active means inhibition above about 43%;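 further: 0% = enzyme with DMSO and 100% = wells lacking enzyme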
Numbers without * were called inactive; i = inactive; ? = inconclusive; nt = no result given. Only some compounds are listed: those with a hit (about 5% of all), similar ones and a draw of the others.

SMILES | ALR H2O2 inh | AI-2 QS modul | CHT PAM | CHT inh | PREPL inh
Cc1c(O)c(CN(C)C)cc2c1oc(=O)c1ccccc12 | 96.6* | 11.8 | i | i | -0.2
Cc1cccc(N/N=C2/COC(C)(C)CC2=O)c1 | 92.9* | 18.3 | i | i | 1.6
CC1CN(C(=O)COC(=O)c2ccc(C#N)cc2)CC(C)O1 (centres undefined) | -2.8 | 4.1 | i | i | 0.0
O=C(CSc1nnc(-c2cccnc2)n1Cc1ccco1)c1ccc(Br)cc1 | 95.8* | 20.7 | i | i | 7.9
CC(C)(C)c1ccc(C(=O)NC(=S)NNC(=O)c2cccs2)cc1 | 98.2* | 3.2 | i | i | 7.8
O=C(Cn1cc(C(F)(F)F)ccc1=O)N/N=C/c1ccc(O)cc1 | 98.7* | 14.1 | i | i | 7.2
O=C(/C=C/c1ccccc1)N/C(=C/c1ccccc1)C(=O)Nc1ccc(C(=O)O)cc1 | 87.4* | 13.0 | i | i | -6.6
O=C(c1cccs1)N1CCN(c2ccccc2)CC1 | 98.2* | 11.6 | i | i | 11.6
COc1ccc(N(C)S(=O)(=O)c2ccc3c(c2)CCN3C(=O)C2CC2)c(OC)c1 | -7.6 | 6.8 | i | i | 0.9
O=C(NNS(=O)(=O)c1ccc(F)cc1)c1ccc([N+](=O)[O-])cc1 | 21.7 | 21.7 | i | i | 8.3
Cc1cccc(-c2nc(CSCC(=O)NCc3cccs3)c(C)o2)c1 | 98.2* | 5.0 | i | i | 4.2
Cc1ccc(N(C(=O)c2ccc(Br)o2)C2C=CS(=O)(=O)C2)cc1 (centres undefined) | 77.4* | 17.7 | i | i | 16.3
OC(CN1CCC(Cc2ccccc2)CC1)c1ccccc1 (centres undefined) | -9.6 | -2.0 | i | i | 5.6
O=C(CN1c2ccccc2S(=O)(=O)c2ccccc21)NCc1ccc(F)cc1 | -2.7 | 64.5 | i | i | 1.8
O=C(NCC(=O)N1CCN(c2ccccc2O)CC1)c1cccs1 | 99.1* | 13.2 | i | i | 20.8
COc1ccc([C@@H]2CC(=O)c3c(O)cc(O[C@@H]4OC(CO[C@@H]5OC(C)[C@H](O)[C@H](O)C5O)[C@@H](O)[C@@H](O)C4O)cc3O2)cc1O (some centres undefined) | 5.6 | 15.8 | i | i | 5.4
CCOC(=O)c1cc(CC)sc1NC(=O)COC(=O)c1ccccn1 | -4.4 | 28.5 | i | i | -3.3
COc1cc(/C=N/NC(=O)CCc2c(C)n[nH]c2C)ccc1O | 98.8* | 8.0 | i | i | -6.3
COc1ccccc1CO/N=C/c1cccn1-c1nccc(N(C)C)c1C#N | 2.9 | 7.0 | i | i | 1.3
CCCC1=C(C(=O)OCC)C(c2ccc(F)cc2)n2ncnc2N1 (centres undefined) | 9.1 | 19.0 | i | i | 0.1
CC1CCN(c2ccc(C(F)(F)F)cc2N)CC1 | 97.9* | -1.3 | i | i | 2.1
Nc1cc(=O)[nH]c(SCC(=O)Nc2ccc3c(c2)CCC3)n1 | 90.0* | 12.1 | i | i | -22.4
Cc1nc2ccccc2c(=O)n1/N=C/c1ccccc1O | 7.3 | 4.8 | i | i | 6.9
Cc1sc(NC(=O)CCl)c(C(=O)c2ccccc2)c1C | 98.9* | -10.0 | i | i | -2.6
O=C(NCC1CCCO1)c1ccc2c(c1)N(Cc1ccc(F)cc1)CCS2 (centres undefined) | 98.6* | nt | i | i | 13.1
SMILES | ALR H2O2 inh | AI-2 QS modul | CHT PAM | CHT inh | PREPL inh
C[C@H](O)Cc1cn(-c2cc3cc(C#Cc4ccsc4)ccc3oc2=O)nn1 | -5.4 | nt | nt | nt | -12.9
COc1cc(/C=N/NC(=O)CC2C(=O)NN=C2C)ccc1O (centres undefined) | nt | 16.1 | i | i | 5.2
C=CCc1ccc(OCC(O)CN2CCN(c3ccccc3OC)CC2)c(OC)c1 (centres undefined) | -2.6 | 1.2 | i | i | 12.1
CC1CCCC(NC(=O)c2ccc3snnc3c2)C1C (centres undefined) | -23.4 | 7.3 | i | i | -3.6
Cc1ccc(NC(=O)CN2C(=O)N/C(=C/c3cccn3-c3ccc(C(=O)O)cc3)C2=O)cc1 | 97.0* | nt | i | i | 9.4
COc1cccc(-n2nc(C(C)=O)c(C#N)c2-c2ccco2)c1 | -20.3 | -2.4 | i | i | 8.5
COC(=O)CCS(=O)(=O)c1cc(Cl)ccc1Cl | 95.4* | 10.0 | i | i | -1.8
Cn1c(Cc2ccccc2)nnc1SCC(=O)c1ccc(Br)s1 | 83.4* | 15.1 | i | i | 16.9
O=C(CSc1ncnc2[nH]ncc12)Nc1cccc(Oc2ccccc2)c1 | 98.4* | -39.7 | i | i | -21.8
COc1ccc(COC(=O)C2=C(C)NC(=O)NC2c2ccccc2)cc1 (centres undefined) | nt | 2.6 | i | i | -15.3
CCOc1ccc2[nH]c3c(NCCO)ncnc3c2c1 | 88.7* | 14.5 | i | i | nt
O=C(CCCC(=O)c1ccccc1)Nc1ccc(O)cc1 | 88.4* | 17.0 | i | i | 12.6
O=C(CSc1nc(O)cc(=O)[nH]1)Nc1ccc2c(c1)CCC2 | 98.8* | -2.7 | i | i | -1.2
COc1cc(Br)cc(CN2CCN(c3ncccn3)CC2)c1O | 98.4* | 14.6 | i | i | nt
S=c1[nH]nc(-c2ccccc2)n1/N=C/c1cccc(Br)c1 | nt | 49.4 | i | i | 5.9
COCCN1CC(=O)N2C(c3cccc(OC)c3)c3[nH]c4ccccc4c3C[C@H]2C1=O (some centres undefined) | 99.0* | 10.1 | i | i | -4.8
Cn1c(N)c(N2CCN(c3ccccc3)CC2)c(=O)[nH]c1=O | 98.4* | 18.5 | i | i | -3.1
Cc1ccc(S(=O)(=O)Nc2ccc(N(C)C)cc2)cc1 | 98.9* | 23.7 | i | i | 37.6
CC1CCCCN1CCNC(=O)Cn1nc(-c2ccccc2)ccc1=O (centres undefined) | nt | 17.0 | i | i | 8.3
CCOc1ccc(N2CC(C(=O)Nc3ccccc3OC)CC2=O)cc1 (centres undefined) | -10.9 | 21.8 | i | i | 13.8
O=c1c(O[C@H]2O[C@@H](CO)[C@H](O)[C@@H](O)[C@@H]2O)c(-c2ccc(O)cc2)oc2cc(O)cc(O)c12 | 87.2* | nt | nt | nt | 15.4
O=[N+]([O-])c1cc([N+](=O)[O-])c2oc(-c3ccccc3)c(Br)c2c1O | nt | 131.1 | nt | nt | nt
CN1CCN(C(=O)CCCN2C(=O)/C(=C/c3cccc(Br)c3)SC2=S)CC1 | nt | 8.0 | nt | nt | nt
CN(C[C@H](Cc1ccccc1)N(C[C@H](Cc1ccccc1)N(CC1(c2ccccc2)CC1)N=O)N=O)N=O | 5.4 | -1.3 | i | i | -4.1
CC(=O)Nc1ccc(NC(=O)COC(=O)c2ccccn2)cc1 | -8.8 | 15.2 | i | i | -7.0
